Experimental data taken from ChEMBL document CHEMBL3988442, “University of Dundee, Small-Polar-MMV Screening Library” (2021).

Assays:
[1] = biological target: T1, Aspartate--tRNA(Asp/Asn) ligase (Mycobacterium tuberculosis (strain ATCC 25618 / H37Rv)) (UniProt P9WFW3); test: Assay for Asp RNA synthetase-1 from Mycobacterium tuberculosis; type: functional; parameters: scale not given: direction of the effect not stated beside the values; conditions: 30 µM; note: in the data most compounds retested in dose-response had high values
T1 sequence (whole entry): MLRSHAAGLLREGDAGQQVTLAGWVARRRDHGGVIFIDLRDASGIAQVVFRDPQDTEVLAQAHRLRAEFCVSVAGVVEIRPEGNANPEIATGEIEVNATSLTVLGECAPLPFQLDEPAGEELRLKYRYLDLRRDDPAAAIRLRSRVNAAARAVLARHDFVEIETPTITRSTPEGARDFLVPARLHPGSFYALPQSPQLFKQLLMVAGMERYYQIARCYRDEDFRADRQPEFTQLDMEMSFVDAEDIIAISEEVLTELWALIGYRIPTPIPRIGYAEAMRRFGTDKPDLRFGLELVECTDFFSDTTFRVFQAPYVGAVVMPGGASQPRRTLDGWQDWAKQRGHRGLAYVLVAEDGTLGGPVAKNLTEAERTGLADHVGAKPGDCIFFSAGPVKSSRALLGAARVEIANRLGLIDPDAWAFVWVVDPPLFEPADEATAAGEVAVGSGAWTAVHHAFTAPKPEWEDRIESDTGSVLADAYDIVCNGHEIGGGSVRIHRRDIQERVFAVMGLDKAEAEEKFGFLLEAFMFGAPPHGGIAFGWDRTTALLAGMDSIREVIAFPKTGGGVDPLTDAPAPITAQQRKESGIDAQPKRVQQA

[2] = biological target: Shiga toxin 2 (Escherichia coli O157:H7) (UniProt P09385+P09386); test: E. coli 0.157:H7 Shiga Toxin SOP - stx2 screening assay; type: functional; parameters: scale not given: direction of the effect not stated beside the values; conditions: 30 µM

Compound	Percent Effect [1] [%]	Percent Effect [2] [%]
COC(=O)C1CCN(C(=O)c2ccc(N(C)S(C)(=O)=O)c(C)c2)CC1	-4.11	-5.54
CCN1CCN(C2CCN(Cc3c(C)noc3C)CC2)C1=O	-5.48	-30.9
CCn1cnnc1CNC(=O)N1CCN(c2cccc(OC)c2)CC1	0.152	-10.2
Cc1ccsc1C(=O)N1Cc2ccccc2C2(CCN(C)CC2)C1	5.26	5.47
COc1ccc(NC(C)C(=O)N2CCN(Cc3ccccc3)CC2)cn1 (centres undefined)	3.97	-11.8
COc1cccc2c1ccn2CCC(=O)N1CCCC(C(=O)O)C1 (centres undefined)	6.53	-30.4
O=S(=O)(CCNCc1cccc2c1OCCO2)N1CCOCC1	-2.82	-39
Cc1ccc(NC2CCN(C(=O)c3cc(C(N)=O)cs3)CC2)nn1	4.69	3.48
Cc1[nH]ncc1C(=O)N1CCCC(c2cc(C(F)(F)F)[nH]n2)C1 (centres undefined)	0.845	24.8
COCCNC(=O)[C@H]1CN(c2nnc(C)s2)C[C@H]2OCC[C@@H]12	-1.22	-23.9
CN1CC2(COCCN(C(=O)c3ccco3)C2)OCC1=O (centres undefined)	8.76	9.96
COc1cc(CNC(=O)C2CC(=O)N(C(C)C)C2)ccn1 (centres undefined)	-1.66	-62.3
CN(C)S(=O)(=O)c1ccc(CN2CCCC2c2ccc[nH]2)o1 (centres undefined)	-3.62	8.06
CC(C)C(=O)N1CCN(C(=O)c2cscn2)[C@H]2CS(=O)(=O)C[C@H]21	-8.33	-5.71
COCCc1noc(CNC2CCSC2)n1 (centres undefined)	-5.83	6.26
CN(C)c1ncnc2c1CCN(CC1CCCC1)CC2	-1.05	-5.38
Cn1cc(CC2CCN(C(=O)NCCc3cccc(O)c3)C2)cn1 (centres undefined)	-5.03	-12.2
